The text below walks through data of PubChem BioAssay AID618 (Sanford-Burnham Center for Chemical Genomics, 2007).

In all, about 87,000 compounds went through this assay and about 540 (0.62%) were called active. The rule behind the calls is not given here. For the sample, actives were picked, then their nearest neighbours and some compounds at random. Entries with a potency or affinity are not part of this list.

A short description of the experiment: inhibitors of MT1-MMP promoter transcription, cell-based, luciferase reporter, luminescence (AID 618).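 Note: actives suppress MT1-MMP promoter-driven transcription so potencies describe inhibitors.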 The following applies: MT1-MMP promoter luciferase reporter cells. For orientation: In a reporter assay the amount or activity of a reporter protein is the signal.
For `Cc1cc(C)cc(OCc2nc3ncc(Br)cc3[nH]2)c1`, the result was inactive.

For the compound `Cc1cccnc1NC(=O)C1CCN(S(=O)(=O)c2cccs2)CC1`, the result was inactive.

Regarding `O=C(/C=C/Nc1ccccc1)c1ccccc1`, the compound was called inactive.

Turning to `Nc1cccc(-c2nc3ccc(N)cc3s2)c1`, the outcome was active.

On to `N#CC1=C(N)SC(N)=C(C#N)C1c1ccnc2ccccc12`, for which the outcome was inactive.

As for `CCn1c(=O)cc(SCC(=O)N2CCCCC2)c2ccccc21`, the compound was classed as inactive.

`Cc1ccc(Nc2nc(N3CCOCC3)c3ccccc3n2)cc1`: the compound was called inactive.

In the case of `Cc1cc(C)c(S(=O)(=O)N2CCCCC2)c(C)c1-n1ncnn1`, the result was inactive.

In the case of `O=C1C/C(=C/NCc2ccccc2)C(=O)N1`, the compound was classed as inactive.

For `CCC(=O)Nc1ccc2c(c1)C(=O)N(C1CCCCC1)C2=O`, the compound was classed as inactive.

For the compound `COC(=O)Cn1c(C)c(C#N)c2ccccc21`, the call was inactive.

In the case of `CC(C)(C)NC(=O)Nc1ccc2nccnc2c1`, the outcome was inactive.

As to `COc1cc(N2CCCC2)c(OC)cc1/C=c1/sc2nc3ccccc3n2c1=O`, the call was inactive.

Consider `CC(=O)N(c1ccc(Cl)cc1)c1c[nH]c2ccccc12`, for which the compound was called inactive.

As to `CN(C)C(=O)CCc1nc(-c2ccc(C(C)(C)C)cc2)no1`, the call was inactive.

In the case of `Cc1oc2ccc(O)cc2c1C(=O)OC(C)C`, the call was inactive.

Turning to `Cc1cc(C(=O)NCCCN2CCOCC2)n(-c2ccccc2)n1`, the compound was called inactive.

As to `Cc1cc(C)nc(NS(=O)(=O)c2ccc(Br)s2)c1`, the compound was classed as inactive.

As to `Cc1c(NC(=O)c2cnn3c2NC(c2ccc(Br)cc2)CC3C(F)(F)F)c(=O)n(-c2ccccc2)n1C` (stereo not given), the result was inactive.

As for `Cc1ccc(C)c(NC(=O)CSc2nnc(-c3ccccc3)o2)c1`, the call was inactive.

Consider `COc1ccc(N2CCN(C(=O)CSc3nnc(-c4cccnc4)n3-c3ccc(F)cc3)CC2)cc1`, for which the outcome was inactive.

Consider `COc1ccc(-c2cc3nc4n(c(=O)c3s2)CCOC4)cc1`, for which the call was inactive.

In the case of `CC1CN/C(=C\C(=O)c2ccc(Cl)cc2)C(=O)N1` (stereo not given), the compound was classed as inactive.

As for `CCOc1nc(NCCc2ccc(OC)c(OC)c2)nc(N2CCN(c3ccc(OC)cc3)CC2)n1`, the outcome was inactive.

For the compound `CCOC(=O)c1cc(-c2ccccc2)n(CC(=O)N2CCCC2)c1C`, the result was inactive.

With `O=C(Cn1cnc2ccccc2c1=O)N1CCOCC1`, the call was inactive.

Regarding `OCCNc1nc(Nc2ccccc2)nc2ccccc12`, the call was inactive.

For `C=CCNc1ncnc2c1cnn2-c1ccc(Cl)cc1`, the compound was classed as inactive.

For `COc1ccc(C(=O)NCCCN2CCCC2=O)cc1`, the compound was classed as inactive.

On to `O=C(Nc1ccncc1)C1COc2ccccc2O1` (stereo not given), for which the result was inactive.

With `Cc1c(C(=O)N2CC(C)OC(C)C2)sc2nc(-c3ccccc3)cn12` (stereo not given), the compound was classed as inactive.

Consider `Cc1ccc(S(=O)(=O)N2C(=S)SCC2(C)C)cc1`, for which the result was inactive.

As for `O=C(Nc1ccon1)c1cc2c(s1)CCCCCC2`, the compound was classed as inactive.

As for `COc1ccc(-c2noc(CCC(=O)NCCCN3CCC(Cc4ccccc4)CC3)n2)cc1`, the result was inactive.

Regarding `COc1ccc(NC(=O)CCn2nnc(-c3ccc(C)cc3)n2)cc1OC`, the result was inactive.

As to `CCCSc1nc(C)c(-c2csc(C(C#N)=C3CCCC3)n2)cc1C#N`, the call was inactive.

For the compound `c1ccc2nc3c(nc2c1)sc1nc2ccccc2n13`, the call was inactive.

`Cc1ccc(NC2=C/C(=N\S(=O)(=O)c3cccs3)c3ccccc3C2=O)c(C)c1`: the compound was classed as inactive.

For `CCOC(=O)c1c(C)c(C(=O)NC2CCCCC2)c(C)n1CC`, the result was inactive.

With `O=C(c1cccs1)N1CCc2ccccc21`, the result was inactive.

In the case of `CC(C)(C)c1ccc(OCC(=O)Nc2ccc(-c3nc4cccnc4o3)cc2)cc1`, the result was inactive.

Consider `O=C(O)c1ccccc1COc1ccccc1Cl`, for which the result was inactive.

Regarding `CC(=O)Nc1ccc(N/C=C/C(=O)c2ccco2)cc1`, the call was inactive.

Turning to `O=C(Nc1ccc2c(c1)OCO2)C(c1ccccc1)N1CCN(C(=O)c2ccco2)CC1` (stereo not given), the compound was classed as inactive.

On to `CC(C)(C)C1CCc2c(sc(NC(=O)CSc3ncn[nH]3)c2C#N)C1` (stereo not given), for which the outcome was inactive.

For `CS(=O)(=O)c1ccc2nc(NC(=O)c3ccco3)sc2c1`, the result was inactive.

For `Cc1cc(C(F)(F)F)n2ncc(-c3ccc(F)cc3)c2n1`, the outcome was inactive.

In the case of `O=C(NCC1COc2ccccc2O1)c1c[nH]c2ccc(S(=O)(=O)N3CCOCC3)cc2c1=O` (stereo not given), the result was inactive.

On to `COc1cccc2c1C(=O)c1c(O)c3c(c(O)c1C2=O)C[C@@](O)(C(C)=O)C[C@@H]3O[C@H]1C[C@H](N)[C@H](O)[C@H](C)O1`, for which the call was active.

Turning to `COc1ccc(NC(=O)N2c3ccccc3CC2C)cc1OC` (stereo not given), the result was inactive.

Regarding `O=C(NCCc1ccccc1)C1CC(c2ccccc2O)=NO1` (stereo not given), the outcome was inactive.

As for `Cc1nn2c(-c3ccc(Cl)cc3)nnc2s1`, the compound was classed as inactive.

Consider `CN(C)C(=O)N1CCC(C(=O)NCc2ccc(F)cc2Cl)CC1`, for which the result was inactive.

On to `COc1cc2nc(C)sc2cc1SC`, for which the compound was called inactive.

For `CCn1ncc(Br)c1C(=O)Nc1ccc(C(=O)OC(C)C)cc1`, the result was inactive.

For `Cc1cc2nc(NC3=NCN(CCCN4CCOCC4)CN3)nc(C)c2cc1C`, the result was inactive.

As to `COc1ccc(C(=O)Nn2c(SCC(=O)NC3CCCC3)nc3ccccc3c2=O)cc1`, the call was inactive.

With `Cc1ccc(C(=O)Nc2cccc(C(=O)O)c2)cc1S(=O)(=O)N1CCOCC1`, the call was inactive.

In the case of `Nc1ccc(-c2nc3c(Cl)c(N)ccc3[nH]2)cc1`, the outcome was inactive.

Take `COc1ccccc1C1/C(=C(/O)c2ccc(Cl)cc2)C(=O)C(=O)N1CCN1CCOCC1` (stereo not given): the result was inactive.

With `Oc1ccc(Nc2nc(-c3ccc4ccccc4c3)cs2)cc1`, the compound was called active.

`C=CCn1c(SCc2c(C)noc2C)nc2cc(C(=O)O)ccc2c1=O`: the compound was classed as inactive.

On to `CCCc1ccc(-c2cc(N)n[nH]2)cc1`, for which the call was inactive.

As for `COc1cc(C(=O)NCCC2=CCCCC2)cc(OC)c1OC`, the outcome was inactive.

In the case of `Cc1cc(C)nc(NC(=O)c2cc3ccccc3o2)n1`, the result was inactive.

On to `CCOC(=O)CS(=O)(=O)c1nc(-c2ccc(F)cc2)cc(C(F)(F)F)n1`, for which the outcome was active.

For the compound `COCCn1nnnc1CN1CCC(C)CC1`, the outcome was inactive.

Consider `C=CCn1c(SCC(=C)C)nc2c1c(=O)[nH]c(=O)n2C`, for which the result was inactive.

`CCOc1ccc(NC(=O)c2ccncc2)cc1`: the result was inactive.

`O=C(CCCOc1ccc(Cl)cc1)N1CCCCCC1`: the result was inactive.

As for `Cc1nnc2sc(-c3ccc(NC(=O)c4cccnc4)cc3)nn12`, the compound was called inactive.

As to `NC1=NC2(CCC(c3ccccc3)CC2)n2c(nc3ccccc32)N1` (stereo not given), the result was inactive.

Turning to `CC1=C(C(=O)OCc2ccccc2)C(c2ccc3ccccc3c2)NC(=O)N1CCCCCC(=O)O` (stereo not given), the result was inactive.

Turning to `COC(=O)c1ccccc1NC(=O)c1ccc(-c2cccc(Cl)c2)o1`, the compound was called inactive.

Regarding `Cc1nc(-c2cccc(N)c2)cs1`, the result was inactive.

Take `O=S(=O)(c1cccc(-c2nc3n(n2)Cc2ccccc2-3)c1)N1CCCC1`: the result was inactive.

In the case of `COc1ccc2sc(NC(=O)c3ccco3)nc2c1`, the compound was classed as active.

As to `Cc1cc(N2CCC(C)CC2)n2ncc(-c3ccccc3)c2n1`, the compound was called inactive.

`CCOc1ccc(S(=O)(=O)N(C)c2ccc(OCC(=O)N3CCOCC3)cc2)cc1`: the compound was classed as inactive.

Take `CCN(Cc1ccccc1)C(c1cc2cc(C)ccc2[nH]c1=O)c1nnnn1CCOC` (stereo not given): the outcome was inactive.

Regarding `c1cc2c(cc1C1CCCCC1)c1c3n2CCCNC3CCC1` (stereo not given), the outcome was active.

In the case of `COc1ccc(-c2cc(C(F)(F)F)nc(S(C)(=O)=O)n2)cc1OC`, the outcome was inactive.

Take `Cc1cc(-c2nn3c(C)nnc3s2)ccc1NC(=O)C(C)(C)C`: the compound was classed as inactive.

Regarding `Cc1cc(C)nc(Sc2ccc3nnc(C(F)(F)C(F)(F)C(F)(F)F)n3n2)n1`, the compound was called inactive.

In the case of `Cc1ccccc1C1CC(c2ccc(F)cc2)Nc2nc(N)nn21` (stereo not given), the outcome was inactive.

In the case of `CCN(CC)CC(O)COc1ccccc1C(=O)CCc1ccccc1` (stereo not given), the outcome was inactive.

Regarding `CCOC(=O)c1cc(C)sc1NC(=O)CCC(=O)O`, the compound was classed as inactive.

For the compound `O=C(O)c1ccc(C(=O)Nc2cccc(NC(=O)C3CCCO3)c2)cc1` (stereo not given), the call was inactive.

Turning to `O=C(COc1ccc(Br)cc1CO)Nc1ccccc1F`, the result was inactive.

`S=C(Nc1ccccn1)c1ccccn1`: the compound was called inactive.

As for `CC(C)Oc1ccccc1C1CC(=O)Nc2cc3c(cc21)OCO3` (stereo not given), the call was active.

For the compound `Cc1nn2cc(-c3ccccc3)nc2[nH]c1=O`, the compound was classed as inactive.

For `CCOc1ccc(OCc2cccc(C(=O)N3CCCC3)c2)cc1`, the compound was called inactive.

Consider `O=C(CNC(=O)c1ccco1)NCC(=O)OC(C(=O)c1ccccc1)c1ccc(Cl)cc1` (stereo not given), for which the compound was called inactive.

`Cc1cccn2cc(-c3ccccc3)nc12`: the compound was classed as inactive.

For the compound `CCOC(=O)c1cnc(SCC(=O)c2ccc(C)cc2)nc1N`, the compound was classed as inactive.

For `Cc1ccccc1OCC(=O)Nn1c(COc2ccccc2)nc2ccccc2c1=O`, the result was inactive.

Regarding `CCCn1c(=O)c2c(c3ccccc31)OCC(=O)N2`, the compound was called inactive.

As for `Cc1cc(C(C)(C)C)oc1C(=O)Nc1ccc(CC(=O)O)cc1`, the outcome was inactive.

As to `O=C(NC1CCN(C(=O)N2c3ccccc3Sc3ccccc32)CC1)c1ccco1`, the call was inactive.

Consider `CCCCOC(=O)C(C)Nc1n[nH]c(=S)[nH]c1=O` (stereo not given), for which the compound was called inactive.

As to `Clc1ccccc1OCc1nc(-c2ccncc2)no1`, the outcome was inactive.

Take `Cc1ccn(Cc2n[nH]c(=S)n2Cc2ccccc2)n1`: the compound was classed as inactive.

For `N#Cc1c(/N=C/c2ccc(Br)s2)sc2c1CCC2`, the result was inactive.

In the case of `CCOC(=O)N1CCN(C(=O)c2ccccc2-c2ccccc2)CC1`, the outcome was active.

On to `COC(=O)C12CC3CC(C1)CC(n1cnc(Cl)n1)(C3)C2`, for which the compound was classed as inactive.

For `CCCOC(=O)c1ccc(Oc2c(-c3ccc(OC)cc3O)n[nH]c2C)cc1`, the compound was classed as inactive.

In the case of `CCn1c(C(=O)Nc2ccsc2C(=O)OC)cc2sc(Cl)cc21`, the compound was classed as inactive.

In the case of `Cc1ccc(S(=O)(=O)NCc2cccnc2)s1`, the call was inactive.

Consider `Cc1ccc2oc(-c3cccc(NC(=O)C4CCCO4)c3)nc2c1` (stereo not given), for which the compound was called inactive.

On to `O=C(CSc1ccccc1)Nc1cccnc1`, for which the compound was classed as inactive.

Take `COc1cc(C)c(C(C)C)cc1S(=O)(=O)n1cnc(C)c1`: the compound was classed as active.

As to `CCN(CC)c1ccc(NC(=O)c2cnc3ccccn3c2=O)c(C)c1`, the compound was called inactive.

On to `Cn1c(=O)c2c(ncn2CC(=O)N2CCN(c3ccccc3F)CC2)n(C)c1=O`, for which the compound was called inactive.

Consider `CC1=CC(=O)C=C(C)C1=NOS(=O)(=O)c1ccccc1`, for which the result was active.

In the case of `Cc1ccc(NC(=O)CN2CC(C)SC2=NC2CCCCC2)cc1` (stereo not given), the result was active.

For `Cc1nnc(SCC(=O)Nc2cc(C(F)(F)F)ccc2N2CCOCC2)o1`, the compound was called inactive.

On to `NC(=O)c1cnn2c(C(F)(F)F)cc(-c3ccc(F)cc3)nc12`, for which the outcome was inactive.

Turning to `C=COCCn1c(=N)n(CCC)c2ccccc21`, the outcome was inactive.

`COc1ccc(C(=O)Nn2c(SCC(=O)c3ccc(Cl)cc3)nc3ccccc3c2=O)cc1`: the compound was called inactive.
